# Data from PubChem BioAssay (NCATS).
# A number with no mark means an inactive call. Results filed as inconclusive are left out. Where a call stands in place of a potency, no number is given. Activity calls are given as the source filed them. The call rests on the fitted dose curve; in most records, active means well fitted curve in the direction sought with a large enough effect; inconclusive means small, poorly fitted or top-dose-only effect, or another doubt; inactive means no such curve, though single readings can be large; an effect the other way counts as inactive or inconclusive. Peptide text beside a SMILES is read from it.
# Tests used:
# [1] = target: Luciferin 4-monooxygenase (Photinus pyralis) (UniProt P08659); assay: Primary firefly luciferase (FLuc) qHTS assay for identification of artifact compounds. (AID 1845220); further: nearly all actives have a fitted effect of over 60% in size
# Summary of the method: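 Titrated compounds were incubated 15 min at RT, protected from light, with luciferin and ATP at 10 uM; reaction started with 10 nM FLuc, luminescence imaged at 5 min, and concentration-response fitted by Hill equation.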
# [2] = system: Nanoluciferase (engineered Oplophorus gracilirostris luciferase); assay: Primary Nanoluciferase (NLuc) qHTS assay for identification of artifact compounds. (AID 1845222);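 further: NLuc secreted into diluted conditioned medium of S16 cells; series mostly up to about 54 µM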
# Summary of the method: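 qHTS format, against NLuc in S16 cell-conditioned medium. Nano-Glo substrate 1:100 was added after 15 min at room temperature. Luminescence was taken after a further 5 min.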
# [3] = Primary redox qHTS assay for identification of artifact compounds. (AID 1845223)
# Summary of the method: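 Redox-cycling detection via DTT (250 uM final) oxidation coupled to Amplex Red (25 uM)/HRP (250 mU/mL) in HBSS. 15 min preincubation plus 30 min after DTT, room temperature. Ex/Em 525/598 nm; 4-parameter Hill fit against DMSO and 10 uM DA3003.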
# [4] = Quantitative High-Throughput drug screen in 47 multiple myeloma cell lines against the NCATS MIPE library collection: FR4_PLB cell viability assay (AID 1918924; further: nearly all actives have a fitted effect of over 35% in size; further: potency means the concentration at half of the fitted maximal effect)
# Summary of the method: (§1)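 Steps: seed 500 cells per well; pin-transfer MIPE 4.0 library; incubate 48 h at 37C, 5% CO2, humidified; add CellTiter-Glo, 5 min room temperature; read luminescence.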
# [5] = Quantitative High-Throughput drug screen in 47 multiple myeloma cell lines against the NCATS MIPE library collection: Delta47_JCRB cell viability assay (AID 1918925; further: nearly all actives have a fitted effect of over 45% in size; further: potency means the concentration at half of the fitted maximal effect)
# Summary of the method: (§2)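 Myeloma cell lines, 500 cells per well, exposed to MIPE 4.0 library compounds for 48 h at 37C, 5% CO2. Viability from ATP by CellTiter-Glo luminescence; normalised to DMSO (100%) and media-only (0%) wells.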
# [6] = Quantitative High-Throughput drug screen in 47 multiple myeloma cell lines against the NCATS MIPE library collection: EJM_DSMZ cell viability assay (AID 1918926; further: nearly all actives have a fitted effect of over 30% in size; further: potency means the concentration at half of the fitted maximal effect)
# Summary of the method: as §2
# [7] = Quantitative High-Throughput drug screen in 47 multiple myeloma cell lines against the NCATS MIPE library collection: AMO1_DSMZ cell viability assay (AID 1918927; further: nearly all actives have a fitted effect of over 30% in size; further: potency means the concentration at half of the fitted maximal effect)
# Summary of the method: as §2
# [8] = Quantitative High-Throughput drug screen in 47 multiple myeloma cell lines against the NCATS MIPE library collection: ARP1_JJKsccF8 cell viability assay (AID 1918928; further: nearly all actives have a fitted effect of over 40% in size; further: potency means the concentration at half of the fitted maximal effect)
# Summary of the method: (§3)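 CellTiter-Glo luminescence after 48 h exposure gives viability, scaled between DMSO-only (100%) and media-only (0%) controls. Library compounds are pinned onto 500 myeloma cells per well, incubated at 37C with 5% CO2.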
# [9] = Quantitative High-Throughput drug screen in 47 multiple myeloma cell lines against the NCATS MIPE library collection: Karpas620_DSMZ cell viability assay (AID 1918959); further: nearly all actives have a fitted effect of over 30% in size; further: potency means the concentration at half of the fitted maximal effect
# Summary of the method: as §1
# [10] = Quantitative High-Throughput drug screen in 47 multiple myeloma cell lines against the NCATS MIPE library collection: KMM1_JCRB cell viability assay (AID 1918960); further: nearly all actives have a fitted effect of over 30% in size; further: potency means the concentration at half of the fitted maximal effect
# Summary of the method: as §3
# [11] = Quantitative High-Throughput drug screen in 47 multiple myeloma cell lines against the NCATS MIPE library collection: JIM3_ECACC cell viability assay (AID 1918963; further: nearly all actives have a fitted effect of over 35% in size; further: potency means the concentration at half of the fitted maximal effect)
# Summary of the method: as §1
# [12] = Quantitative High-Throughput drug screen in 47 multiple myeloma cell lines against the NCATS MIPE library collection: JIM1_ECACC cell viability assay (AID 1918964; further: potency means the concentration at half of the fitted maximal effect)
# Summary of the method: as §2
# [13] = Quantitative High-Throughput drug screen in 47 multiple myeloma cell lines against the NCATS MIPE library collection: H1112_PLB cell viability assay (AID 1918967; further: nearly all actives have a fitted effect of over 30% in size; further: potency means the concentration at half of the fitted maximal effect)
# Summary of the method: as §2
# [14] = Quantitative High-Throughput drug screen in 47 multiple myeloma cell lines against the NCATS MIPE library collection: Karpas25_ECACC cell viability assay (AID 1918968; further: nearly all actives have a fitted effect of over 35% in size; further: potency means the concentration at half of the fitted maximal effect)
# Summary of the method: as §2
# [15] = Primary fluorescence-based thiol-reactive (MSTI) qHTS assay for identification of artifact compounds. (AID 1845221); further: nearly all actives have a fitted effect of over 65% in size; further: potency means the concentration at half of the fitted maximal effect
# Summary of the method: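 Probe: MSTI 4 uM, PBS pH 7.4, 2% DMSO. Incubation 1 h, RT, light-protected. Readout fluorescence 525/598 nm.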
# [16] = Quantitative High-Throughput drug screen in 47 multiple myeloma cell lines against the NCATS MIPE library collection: INA6_PLB cell viability assay (AID 1918965; further: nearly all actives have a fitted effect of over 55% in size; further: potency means the concentration at half of the fitted maximal effect)
# Summary of the method: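 CellTiter-Glo luminescence (ATP) after 48 h compound exposure, 37C/5% CO2; 500 cells/well; MIPE 4.0 approved/investigational drugs pinned in; DMSO = 100%, media only = 0% viability.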
# [17] = Quantitative High-Throughput drug screen in 47 multiple myeloma cell lines against the NCATS MIPE library collection: KHM11_PLB cell viability assay (AID 1918962); further: nearly all actives have a fitted effect of over 35% in size; further: potency means the concentration at half of the fitted maximal effect
# Summary of the method: as §1
# [18] = Quantitative High-Throughput drug screen in 47 multiple myeloma cell lines against the NCATS MIPE library collection: ARD_JJKsccE7 cell viability assay (AID 1918929; further: potency means the concentration at half of the fitted maximal effect)
# Summary of the method: as §2
# [19] = Quantitative High-Throughput drug screen in 47 multiple myeloma cell lines against the NCATS MIPE library collection: JJN3_DSMZ cell viability assay (AID 1918966; further: nearly all actives have a fitted effect of over 50% in size; further: potency means the concentration at half of the fitted maximal effect)
# Summary of the method: as §2
# [20] = Quantitative High-Throughput drug screen in 47 multiple myeloma cell lines against the NCATS MIPE library collection: KMS27_JCRB cell viability assay (AID 1918970); further: nearly all actives have a fitted effect of over 30% in size
# Summary of the method: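 CellTiter-Glo luminescence after 48 h drug exposure at 37 °C; 500 cells/well, 1536-well format, pin-tool compound addition; DMSO = 100%, media-only = 0% viability.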
Structure (SMILES),Potency [1],outcome [2],outcome [3],Potency [4],Potency [5],Potency [6],Potency [7],Potency [8],Potency [9],Potency [10],Potency [11],Potency [12],Potency [13],Potency [14],Potency [15],Potency [16],Potency [17],Potency [18],Potency [19],Potency [20]
Cc1cc2c(s1)Nc1ccccc1N=C2N1CCN(C)CC1,inactive,inactive,inactive,inactive,inactive,inactive,inactive,inactive,inactive,inactive,inactive,inactive,inactive,3.32 µM (active),–,–,–,–,–,–
CC(=O)NC[C@H]1CN(c2ccc(N3CCOCC3)c(F)c2)C(=O)O1,inactive,inactive,inactive,inactive,–,inactive,inactive,–,inactive,inactive,inactive,–,inactive,–,inactive,inactive,–,–,–,–
O=C(OC1C[C@H]2CC[C@@H](C1)[N+]21CCCC1)C(O)(c1ccccc1)c1ccccc1 (some centres undefined),inactive,inactive,inactive,inactive,–,inactive,inactive,–,inactive,inactive,inactive,inactive,inactive,inactive,inactive,–,inactive,–,–,–
COC(=O)[C@H](Cc1ccccc1)NC(=O)[C@@H](N)CC(=O)O (H-Asp-Phe-OMe),–,–,–,inactive,inactive,inactive,inactive,inactive,inactive,inactive,inactive,inactive,inactive,inactive,–,inactive,inactive,inactive,–,–
c1cnc2cc3c(cc2n1)C1CNCC3C1,inactive,inactive,inactive,inactive,–,inactive,inactive,inactive,inactive,inactive,inactive,inactive,–,inactive,–,inactive,inactive,inactive,–,–
CCC1=C(C)CN(C(=O)NCCc2ccc(S(=O)(=O)NC(=O)NC3CCC(C)CC3)cc2)C1=O (centres undefined),inactive,inactive,inactive,inactive,inactive,inactive,inactive,–,inactive,inactive,inactive,–,inactive,inactive,inactive,inactive,inactive,inactive,inactive,inactive
C[C@@H](c1ncncc1F)[C@](O)(Cn1cncn1)c1ccc(F)cc1F,–,–,–,inactive,inactive,inactive,inactive,inactive,inactive,inactive,inactive,inactive,–,inactive,–,inactive,–,inactive,–,inactive
O=C(O)c1cccnc1Nc1cccc(C(F)(F)F)c1,–,–,–,inactive,inactive,inactive,inactive,inactive,inactive,inactive,inactive,–,inactive,–,–,inactive,–,inactive,–,inactive
COc1cc2c(N3CCN(C(=O)Nc4ccc(OC(C)C)cc4)CC3)ncnc2cc1OCCCN1CCCCC1,inactive,inactive,inactive,–,8.33 µM (active),–,inactive,–,inactive,inactive,–,–,–,9.35 µM (active),inactive,3.72 µM (active),8.33 µM (active),–,–,–
CC(C)C[C@H](NC(=O)[C@H](Cc1ccccc1)NC(=O)c1cnccn1)B(O)O,inactive,inactive,inactive,0.0093 µM (active),–,16.6 nM (active),–,0.0083 µM (active),–,–,23.5 nM (active),–,13.2 nM (active),0.0074 µM (active),inactive,–,0.0083 µM (active),–,0.0166 µM (active),–
CCCS(=O)c1ccc2nc(NC(=O)OC)[nH]c2c1 (centres undefined),inactive,inactive,inactive,11.8 µM (active),–,inactive,inactive,23.5 µM (active),inactive,inactive,–,inactive,–,–,inactive,–,–,–,11.8 µM (active),inactive
N[C@@H](Cc1cc(I)c(Oc2cc(I)c(O)c(I)c2)c(I)c1)C(=O)O,inactive,inactive,inactive,inactive,–,inactive,inactive,inactive,–,inactive,inactive,0.0053 µM (active),inactive,inactive,736 nM (active),–,–,inactive,inactive,–
COc1ccc2cc([C@H](C)C(=O)O)ccc2c1,inactive,–,inactive,inactive,–,inactive,inactive,inactive,inactive,inactive,–,inactive,inactive,20.9 µM (active),–,inactive,29.6 µM (active),inactive,–,–
Clc1ccc(C(Cn2ccnc2)OCc2c(Cl)cccc2Cl)c(Cl)c1 (centres undefined),inactive,inactive,inactive,–,–,–,20.9 µM (active),–,18.7 µM (active),18.7 µM (active),–,23.5 µM (active),–,26.4 µM (active),inactive,29.6 µM (active),–,16.6 µM (active),23.5 µM (active),–
